Measurements published in PubChem BioAssay AID1159580 (chemical genetic matrix, 2015).
The whole screen tested about 5,500 compounds, of which about 2,000 (36%) were called active. Another 18% or so got no clear call; they are omitted. Rule as the data show it: active = normalized growth mostly below about 0.91 (no sharp cut-off); inconclusive = no clear call, values can overlap the other calls; inactive = mostly above about 0.92. Some of the results follow.

Experiment: chemical genetic growth profiling, strain panel (AID 1159580);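 also: tested at 20 µM; growth read once vehicle control cultures reached saturation at 30 °C; 1 = growth at the plate median or of vehicle wells; lower values mean less growth of the strain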
Conditions: growth OD

Measured: normalized growth

COc1c(N2CCNC(C)C2)c(F)cc2c(=O)c(C(=O)O)cn(C3CC3)c12 (configuration not stated)
active: S. cerevisiae deletion strains, locus YLR320W, strain mms22, stronger effect = lower value 0.75 | S. cerevisiae deletion strains, locus YML032C, strain rad52, stronger effect = lower value 0.492 | S. cerevisiae deletion strains, locus YNL250W, strain rad50, stronger effect = lower value 0.868
inactive: S. cerevisiae deletion strains, locus YJR075W, strain HOC1, stronger effect = lower value 0.989 | S. cerevisiae deletion strains, locus YKL009W, strain mrt4, stronger effect = lower value 1.02 | S. cerevisiae deletion strains, locus YKL068W, stronger effect = lower value 0.997 | S. cerevisiae deletion strains, locus YKL085W, strain MDH1 (second series), stronger effect = lower value 0.995 | S. cerevisiae deletion strains, locus YKL085W, strain MDH1, stronger effect = lower value 0.995 | S. cerevisiae deletion strains, locus YKL160W, strain elf1, stronger effect = lower value 0.975 | S. cerevisiae deletion strains, locus YKL190W, strain CNB1, stronger effect = lower value 1.01 | S. cerevisiae deletion strains, locus YKR001C, strain vps1, stronger effect = lower value 0.996 | S. cerevisiae deletion strains, locus YKR026C, strain gcn3, stronger effect = lower value 0.987 | S. cerevisiae deletion strains, locus YKR091W, strain srl3, stronger effect = lower value 0.98 | S. cerevisiae deletion strains, locus YLL001W, strain dnm1, stronger effect = lower value 0.998 | S. cerevisiae deletion strains, locus YLL026W, stronger effect = lower value 0.985 | S. cerevisiae deletion strains, locus YLL041C, strain sdh2, stronger effect = lower value 0.988 | S. cerevisiae deletion strains, locus YLR027C, strain aat2, stronger effect = lower value 0.99 | S. cerevisiae deletion strains, locus YLR039C, strain RIC1, stronger effect = lower value 0.837 | S. cerevisiae deletion strains, locus YLR058C, strain SHM2, stronger effect = lower value 1 | S. cerevisiae deletion strains, locus YLR102C, strain apc9, stronger effect = lower value 0.988 | S. cerevisiae deletion strains, locus YLR113W, strain HOG1, stronger effect = lower value 1.03 | S. cerevisiae deletion strains, locus YLR221C, strain rsa3, stronger effect = lower value 0.975 | S. cerevisiae deletion strains, locus YLR258W, strain gsy2, stronger effect = lower value 0.987 | S. cerevisiae deletion strains, locus YLR262C, strain YPT6 (second series), stronger effect = lower value 0.915 | S. cerevisiae deletion strains, locus YLR262C, strain YPT6, stronger effect = lower value 0.846 | S. cerevisiae deletion strains, locus YLR268W, strain sec22, stronger effect = lower value 0.988 | S. cerevisiae deletion strains, locus YLR330W, strain CHS5, stronger effect = lower value 1.01 | S. cerevisiae deletion strains, locus YLR342W, strain FKS1 (second series), stronger effect = lower value 0.881 | S. cerevisiae deletion strains, locus YLR342W, strain FKS1, stronger effect = lower value 0.972 | S. cerevisiae deletion strains, locus YLR357W, strain rsc2, stronger effect = lower value 0.934 | S. cerevisiae deletion strains, locus YLR370C, strain arc18, stronger effect = lower value 0.978 | S. cerevisiae deletion strains, locus YLR371W, strain rom2, stronger effect = lower value 0.989 | S. cerevisiae deletion strains, locus YLR384C, strain iki3, stronger effect = lower value 0.995 | S. cerevisiae deletion strains, locus YLR418C, strain cdc73, stronger effect = lower value 0.973 | S. cerevisiae deletion strains, locus YML016C, strain PPZ1, stronger effect = lower value 1.01 | S. cerevisiae deletion strains, locus YML120C, strain ndi1, stronger effect = lower value 0.984 | S. cerevisiae deletion strains, locus YML124C, strain tub3, stronger effect = lower value 0.985 | S. cerevisiae deletion strains, locus YMR058W, strain fet3, stronger effect = lower value 0.992 | S. cerevisiae deletion strains, locus YMR078C, strain ctf18, stronger effect = lower value 0.974 | S. cerevisiae deletion strains, locus YMR125W, strain sto1, stronger effect = lower value 0.928 | S. cerevisiae deletion strains, locus YMR129W, stronger effect = lower value 0.974 | S. cerevisiae deletion strains, locus YMR205C, strain PFK2, stronger effect = lower value 0.996 | S. cerevisiae deletion strains, locus YMR223W, strain ubp8, stronger effect = lower value 0.999 | S. cerevisiae deletion strains, locus YMR231W, strain pep5, stronger effect = lower value 0.993 | S. cerevisiae deletion strains, locus YMR263W, strain SAP30, stronger effect = lower value 1.01 | S. cerevisiae deletion strains, locus YMR307W, strain GAS1, stronger effect = lower value 0.845 | S. cerevisiae deletion strains, locus YNL067W, strain RPL9B, stronger effect = lower value 1 | S. cerevisiae deletion strains, locus YNL071W, strain lat1, stronger effect = lower value 0.985 | S. cerevisiae deletion strains, locus YNL128W, strain TEP1, stronger effect = lower value 1.03 | S. cerevisiae deletion strains, locus YNL153C, strain GIM3, stronger effect = lower value 1.01 | S. cerevisiae deletion strains, locus YNL183C, strain NPR1, stronger effect = lower value 0.983 | S. cerevisiae deletion strains, locus YNL209W, strain ssb2, stronger effect = lower value 0.986 | S. cerevisiae deletion strains, locus YNL233W, strain BNI4, stronger effect = lower value 1.01 | S. cerevisiae deletion strains, locus YNL248C, strain rpa49, stronger effect = lower value 0.917 | S. cerevisiae deletion strains, locus YNL271C, strain bni1, stronger effect = lower value 1 | S. cerevisiae deletion strains, locus YNL298W, strain CLA4, stronger effect = lower value 1.02 | S. cerevisiae deletion strains, locus YNL307C, strain MCK1, stronger effect = lower value 1 | S. cerevisiae deletion strains, locus YNL322C, strain KRE1 (second series), stronger effect = lower value 0.967 | S. cerevisiae deletion strains, locus YNL322C, strain KRE1, stronger effect = lower value 1.01 | S. cerevisiae deletion strains, locus YNR049C, strain mso1, stronger effect = lower value 0.963 | S. cerevisiae deletion strains, locus YNR052C, strain pop2, stronger effect = lower value 1 | S. cerevisiae deletion strains, locus YOL006C, strain TOP1, stronger effect = lower value 0.936 | S. cerevisiae deletion strains, locus YOL012C, strain htz1 0.555 | S. cerevisiae deletion strains, locus YOL147C, strain pex11, stronger effect = lower value 1 | S. cerevisiae deletion strains, locus YOR001W, strain rrp6, stronger effect = lower value 0.986 | S. cerevisiae deletion strains, locus YOR061W, strain CKA2, stronger effect = lower value 1.01 | S. cerevisiae deletion strains, locus YOR069W, strain VPS5, stronger effect = lower value 1.01 | S. cerevisiae deletion strains, locus YOR070C, strain gyp1, stronger effect = lower value 0.994 | S. cerevisiae deletion strains, locus YOR080W, strain dia2, stronger effect = lower value 0.97 | S. cerevisiae deletion strains, locus YOR083W, strain WHI5, stronger effect = lower value 1 | S. cerevisiae deletion strains, locus YOR106W, strain vam3, stronger effect = lower value 0.994 | S. cerevisiae deletion strains, locus YOR136W, strain idh2, stronger effect = lower value 1 | S. cerevisiae deletion strains, locus YOR144C, strain elg1, stronger effect = lower value 0.998 | S. cerevisiae deletion strains, locus YOR184W, strain ser1, stronger effect = lower value 0.99 | S. cerevisiae deletion strains, locus YOR231W, strain MKK1, stronger effect = lower value 1.01 | S. cerevisiae deletion strains, locus YOR265W, strain rbl2, stronger effect = lower value 0.984 | S. cerevisiae deletion strains, locus YOR270C, strain vph1, stronger effect = lower value 0.896 | S. cerevisiae deletion strains, locus YOR290C, strain snf2, stronger effect = lower value 0.951 | S. cerevisiae deletion strains, locus YOR316C, strain cot1, stronger effect = lower value 0.995 | S. cerevisiae deletion strains, locus YPL051W, strain arl3, stronger effect = lower value 0.975 | S. cerevisiae deletion strains, locus YPL055C, strain LGE1, stronger effect = lower value 0.992 | S. cerevisiae deletion strains, locus YPL078C, strain atp4, stronger effect = lower value 0.99 | S. cerevisiae deletion strains, locus YPL106C, strain sse1, stronger effect = lower value 0.946 | S. cerevisiae deletion strains, locus YPL240C, strain hsp82, stronger effect = lower value 0.986 | S. cerevisiae deletion strains, locus YPL241C, strain CIN2, stronger effect = lower value 1.01 | S. cerevisiae deletion strains, locus YPL256C, strain CLN2, stronger effect = lower value 0.956 | S. cerevisiae deletion strains, locus YPR119W, strain clb2, stronger effect = lower value 0.997 | S. cerevisiae deletion strains, locus YPR141C, strain kar3, stronger effect = lower value 1 | S. cerevisiae deletion strains, locus YPR163C, strain tif3, stronger effect = lower value 1 | S. cerevisiae deletion strains, locus YPR167C, strain met16, stronger effect = lower value 0.996 | S. cerevisiae deletion strains, strain wtn01, stronger effect = lower value 0.996 | S. cerevisiae strains, strain wild type, stronger effect = lower value 1.01
